Only some compounds are listed: those with a hit (about 21% of all), similar ones and a draw of the others.
ELG1 DNA repair: blocks ELG1-dependent DNA repair in HEK293T cells; HEK293T ELG1-luciferase reporter, luminescence, 16 h; DNA damage induced by 5-fluorouridine; Potency, µM (titrated, usually from 46.1 µM), inactives show at the top dose activity change, negative = inhibition, actives largely listed as inhibitors; 2.3% of 330,000 active; further: potency means the concentration at half of the fitted maximal effect; nearly all actives have a fitted effect of over 55% in size
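DMSO vehicle served as the neutral condition. Each well held 2,000 cells given 5-fluorouridine plus compound; after 16 hr at 37 °C/5% CO2, ONE-Glo was added and luciferase measured 30 min later.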
VP16 counter: inhibits Gal4-VP16 luciferase reporter, ROR gamma counter-screen; Drosophila S2 Gal4-VP16 UAS-luciferase, luminescence, 20 h; Potency, µM (top dose mostly 53.6 µM), inactives show top-dose activity, negative = inhibition, hits mostly inhibitors; 3.5% of 310,000 active; AID 2546;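 further: Gal4-VP16 expression switched on by copper sulfate through the metallothionein promoter; potency means the concentration at half of the fitted maximal effect; nearly all actives have a fitted effect of over 50% in size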
IL-1B inflam inh: blocks inflammasome-driven IL-1 beta release. THP-1 LPS/ATP IL-1B secretion, AlphaLISA, 16 h; stronger effect = lower value. activity change, % at 57.5 µM. 4.7% of 360,000 active. AID 743279; in the data active means activity change below about -50%; inconclusive means mostly about -30% to -49%
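THP-1 cells pretreated 1 hr with compounds (up to 57.5 uM final), then stimulated with LPS (250 ng/mL final) plus ATP (1.25 mM final); secreted IL-1B measured by AlphaLISA after 16 hr, decreased signal indicating inhibition.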
DT40 TDP1 no CPT: qHTS for Inhibitors of human tyrosyl-DNA phosphodiesterase 1 (TDP1): qHTS in cells in absence of CPT | DT40 Tdp1-/- hTDP1 cells, no CPT, ATP luminescence, 48 h | Potency, µM (series often up to 46.2 µM), inactives show at the top dose activity change, negative = growth inhibition, hits mostly inhibitors | 15% of 420,000 active | AID 686978, 2013; further: potency means the concentration at half of the fitted maximal effect; nearly all actives have a fitted effect of over 55% in size
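A cellular qHTS used chicken DT40 cells lacking endogenous Tdp1 but carrying stably transfected human TDP1. Compounds were applied without camptothecin, and cell growth kinetics were judged by ATP-dependent luminescence after ≥48 hr.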
DT40 TDP1 CPT: growth inhibition of DT40 Tdp1-/-;hTDP1 cells with camptothecin (screen for TDP1 inhibitors). chicken DT40 Tdp1-/-;hTDP1 cells + 20 nM CPT, ATP luminescence, 48 h. Potency, µM (doses to about 46.2 µM), for inactives: at the top dose activity change, negative = growth inhibition, most hits filed as inhibitors. AID 686979. 12% of 420,000 active; further: potency means the concentration at half of the fitted maximal effect; nearly all actives have a fitted effect of over 55% in size
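Chicken DT40 Tdp1-/- cells complemented with human TDP1, 400 cells/well, exposed to compounds plus 20 nM camptothecin for at least 48 h at 37 C; viability read as ATP content by CellTiter-Glo luminescence.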
RORg inh: blocks mouse ROR gamma transcriptional activity | Drosophila S2 Gal4-RORgamma UAS-luciferase reporter, 20 h | 5.4% of 310,000 active | Potency, µM (top dose mostly 53.6 µM), inactives show at the highest dose activity change, negative = inhibition, hits mostly inhibitors; further: potency means the concentration at half of the fitted maximal effect; nearly all actives have a fitted effect of over 60% in size
Target sequence (P51450 whole entry, looked up, the tested form may be a part): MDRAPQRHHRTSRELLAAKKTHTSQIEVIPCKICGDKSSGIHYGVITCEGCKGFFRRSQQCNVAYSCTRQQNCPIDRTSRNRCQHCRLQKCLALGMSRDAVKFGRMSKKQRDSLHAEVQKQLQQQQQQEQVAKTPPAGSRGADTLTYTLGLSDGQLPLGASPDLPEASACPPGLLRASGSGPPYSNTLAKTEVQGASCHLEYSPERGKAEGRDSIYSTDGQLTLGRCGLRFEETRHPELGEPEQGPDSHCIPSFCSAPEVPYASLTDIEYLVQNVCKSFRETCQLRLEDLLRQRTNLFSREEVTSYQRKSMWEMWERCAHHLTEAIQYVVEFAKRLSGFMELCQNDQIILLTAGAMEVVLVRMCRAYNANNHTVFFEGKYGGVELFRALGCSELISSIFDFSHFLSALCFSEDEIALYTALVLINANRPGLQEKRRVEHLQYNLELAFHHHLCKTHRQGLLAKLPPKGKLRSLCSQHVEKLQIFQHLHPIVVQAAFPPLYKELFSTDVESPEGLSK
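Luciferase reporter read in Schneider cells carrying Gal4-RORγ (mouse) and UAS-Photinus luciferase; cells given compound 1 h before 700 uM copper sulfate induction, then incubated 20 h at ambient temperature.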
The depositor's hits bear a star; ? = inconclusive; nt = no result given; [ ] = remark or other dose. Unless noted, the call rests on the fitted dose curve; in most records, active means well fitted curve in the direction sought with a large enough effect; inconclusive means small, poorly fitted or top-dose-only effect, or another doubt; inactive means no such curve, though single readings can be large; an effect the other way counts as inactive or inconclusive. On the % scale 0 is the no-effect control and ±100 the full control effect.

SMILES	ELG1 DNA repair	VP16 counter	IL-1B inflam inh	DT40 TDP1 no CPT	DT40 TDP1 CPT	RORg inh
N#CCC(=O)N/N=C/c1c2ccccc2cc2ccccc12	-7.3%	?	-3.4	-1.3%	-17.8%	11.2µM*
CC(C)C(=O)NC(=S)Nc1ccc(S(=O)(=O)NC2CCCCC2)cc1	11.6µM*	?	3.6	-25.9%	?	?
CCN1CCN(c2cc(C)c3cc(NC(=O)c4cccc(C(F)(F)F)c4)ccc3n2)CC1	nt	nt	nt	13µM*	10.3µM*	nt
CN(CC(=O)Nc1ccc(Cl)cc1F)S(=O)(=O)c1ccc2c(c1)n(C)c(=O)c(=O)n2C	nt	nt	nt	-13.5%	-10.5%	nt
CN1CCN(C(=O)c2cnn3c(C(F)(F)F)cc(-c4ccc5c(c4)OCO5)nc23)CC1	5.8µM*	-10.5%	-6.6	?	-25.6%	-23.1%
Cc1ccc(S(=O)(=O)c2[nH]c(-c3ccccc3)nc2SCCC(=O)O)cc1	nt	nt	nt	0.6%	3.5%	nt
CCCN(CCC)C(=O)CSc1nc2ccccc2c(=O)n1Cc1ccco1	nt	nt	nt	20.6µM*	18.4µM*	nt
O=c1ccc2cc(S(=O)(=O)Nc3ccc(F)c(Cl)c3)ccc2[nH]1	nt	nt	nt	-26.4%	-1.6%	nt
Cc1ccc(NC(=O)CSc2nnc(CNC(=O)C34CC5CC(CC(C5)C3)C4)n2-c2ccc(F)cc2)cc1	?	-8.8%	-13.4	?	16.4µM*	?
O=C(CSc1nc2ccsc2c(=O)n1Cc1ccc(F)cc1)NCc1ccc(Cl)cc1	nt	nt	nt	-22.6%	?	nt
CC(=O)c1ccc(NC(=O)c2nc(-c3ccccc3)n(-c3ccccc3)n2)cc1	nt	nt	nt	20.6µM*	?	nt
COc1ccc(-c2cc(NC(C)=O)c3ncc(-c4ccccc4)n3c2)cc1OC	nt	nt	-25.4	?	?	nt
COc1ccc(OCC(=O)N/N=C(\C)c2ccc(OC)cc2)cc1	-0.7%	-3.4%	-10.0	-14.2%	-3.1%	38.5%
O=C(Oc1ccc(N(Cc2cccs2)C2=NS(=O)(=O)c3ccccc32)cc1)c1ccc(Cl)cc1	-25.7%	-3.4%	-2.2	18.4µM*	?	?
COCCNC(=O)c1ccc2c(=O)n(Cc3ccco3)c(SCC(=O)NC3CCCCC3)nc2c1	?	-1.5%	-15.1	0.8%	-15.3%	-1.9%
CC(C)(C)c1ccc(-c2noc(CCC(=O)Nc3cccnc3)n2)cc1	-3.5%	?	-15.0	?	?	0.0631µM*
COc1cccc(C(O)c2nc(-c3ccc(OC)nc3)cs2)c1 (configuration not stated)	nt	nt	17.7	?	?	nt
COc1cccc(OCCNC(=O)c2cc(OC)c(OC)c(OC)c2)c1	?	6.6%	2.5	13µM*	?	16.6%
Fc1ccc(N2CCN(Cc3nnc(-c4ccccc4Cl)o3)CC2)cc1	nt	nt	nt	-20.1%	0.0%	nt
COCCN(C(=O)COC(=O)CSc1ccc2ccccc2c1)c1c(N)n(Cc2ccccc2)c(=O)[nH]c1=O	3.5%	nt	13.5	1.4%	-1.7%	nt
NNc1nnc2c3cc(F)ccc3n(CCc3ccccc3)c2n1	11.6µM*	-3.8%	102.7	16.4µM*	?	?
CCN1C(=O)CS/C1=N\S(=O)(=O)c1ccc(Cl)cc1	-0.6%	-6.8%	1.8	-6.3%	7.7%	5.0%
COc1cc2c(cc1OC)C1Cc3ccc(OC)c(OC)c3CN1CC2 (configuration not stated)	?	2.8%	-1.5	7.31µM*	?	-29.9%
C[C@@H]1CC[C@H](O)/C=C/C(=O)O[C@H](C)CC[C@H](O)/C=C/C(=O)O1	0.8%	6.31µM*	-4.4	5.17µM*	5.17µM*	?
